# Assay results published in PubChem BioAssay (EPA / NIEHS).
# Inconclusive results are not listed. The source made the active and inactive calls. The calls were made as follows: active = hit-call score of the fitted dose curve at least 0.9, where 1 is the maximum; inconclusive = response in the unintended direction; inactive = score below 0.9.
# Biological target: Cellular tumor antigen p53 (Homo sapiens) (UniProt P04637)
# Assay: TOX21_p53_BLA_p2_ratio: Tox21 HCT-116 p53 Agonism Beta-lactamase Assay, Ratio, Phase 2 (AID 2283592)
# Summary of the method: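 HCT116 p53-bla; 4000 cells/well; 5 h pre-incubation; cpd in DMSO, 217-fold dilution; 16 h 37C/5% CO2; CCF4-AM 2 h RT; Ex 405, Em 460/530 ratio; DMSO = baseline; positive fitting direction.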
# Cellular tumor antigen p53 (Homo sapiens), sequence (P04637 whole entry, looked up): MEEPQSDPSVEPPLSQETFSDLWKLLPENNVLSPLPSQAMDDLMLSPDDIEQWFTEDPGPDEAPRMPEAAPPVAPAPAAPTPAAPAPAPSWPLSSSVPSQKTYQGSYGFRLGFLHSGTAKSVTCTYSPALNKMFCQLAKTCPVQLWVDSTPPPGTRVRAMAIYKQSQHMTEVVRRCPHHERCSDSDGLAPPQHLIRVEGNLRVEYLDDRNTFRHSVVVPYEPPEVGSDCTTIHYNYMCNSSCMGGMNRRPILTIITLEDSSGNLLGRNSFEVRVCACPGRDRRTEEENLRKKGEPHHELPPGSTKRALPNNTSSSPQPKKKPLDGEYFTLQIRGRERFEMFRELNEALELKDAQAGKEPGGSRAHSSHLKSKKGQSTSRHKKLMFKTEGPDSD
row,Structure (SMILES),outcome
1,CCN(CC)CCC(=O)N1c2ccccc2Sc2ccc(C(F)(F)F)cc21,inactive
2,CC(C)(C)C(=O)NCCCC(=O)O,inactive
3,O=C1NC(=O)c2cc([N+](=O)[O-])ccc21,inactive
4,CN1CCN(C2=Nc3ccccc3Sc3ccc(Cl)cc32)CC1,inactive
5,CN1CCN(c2c(F)cc3c(=O)c(C(=O)O)cn4c3c2OCN4C)CC1,inactive
6,C[Se]CCC(N)C(=O)O (stereo not drawn),inactive
7,C1=CCC2CC=CC2C1 (stereo not drawn),inactive
8,CC(C)C(=O)O,inactive
9,Cc1ncsc1CCO,inactive
10,CCN(CC)CCNC(=O)COc1ccc(OC)cc1,inactive
11,COC(=O)C(C)O (stereo not drawn),inactive
12,CCN(C)C(=O)Oc1cccc([C@H](C)N(C)C)c1,inactive
13,C[N+]1(C)[C@@H]2CC(OC(=O)[C@H](CO)c3ccccc3)C[C@H]1[C@@H]1O[C@@H]12 (stereo partly drawn),inactive
14,N#CSc1ccc(N)c([N+](=O)[O-])c1,inactive
15,O=S1OCCO1,inactive
16,N[C@@H](CCC(=O)Nc1ccc([N+](=O)[O-])cc1)C(=O)O,inactive
17,CC(C)OC(=O)C(C(=O)OC(C)C)=C1SC=CS1,inactive
18,CCCCCC(C)N (stereo not drawn),inactive
19,CC(C(=O)O)c1ccc(C(=O)c2cccs2)cc1 (stereo not drawn),inactive
20,O=C(C(=O)c1ccco1)c1ccco1,inactive

row,Structure (SMILES),outcome
1,COc1ccc(C2(C#N)CCC(C(=O)O)CC2)cc1OC1CCCC1 (stereo not drawn),inactive
2,O=C(CN1CCNCC1)NC1CCCCC1,inactive
3,C[C@]12CC[C@@H]3c4ccc(O)cc4CC[C@H]3[C@@H]1CC[C@@H]2OP(=O)(O)O,inactive
4,Nc1nc2c(ncn2COC(CO)CO)c(=O)[nH]1,inactive
5,O=C[O][Al]([O]C=O)[O]C=O,inactive
6,Cc1c(N=C=O)cccc1N=C=O,inactive
7,CC(=O)Oc1cc(C(C)C)c(OCCN(C)C)cc1C,inactive
8,O=C1c2ccccc2C(=O)c2c1ccc(O)c2O,inactive
9,NC(=O)Nc1nc2ccccc2[nH]1,inactive
10,C=CCOC(=O)CCCCCCCC,inactive
11,Oc1ccc(C2CNCCc3c2cc(O)c(O)c3Cl)cc1 (stereo not drawn),inactive
12,C=N[C@@H](C(=O)N[C@@H]1C(=O)N2[C@@H]1SC(C)(C)[C@@H]2C(=O)O)c1ccccc1,inactive
13,Cc1cc(O)ccc1N,inactive
14,CCC(C)(C)CC,inactive
15,O=C1c2ccccc2C(=O)C1c1ccc(F)cc1,inactive
16,Nc1cccc([N+](=O)[O-])c1,inactive
17,C1CSCCS1,inactive
18,O=C1CCCc2c1cc1ccc3cccc4ccc2c1c34,inactive
19,C=CC[N+]1([C@H]2C[C@H]3[C@@H]4CC[C@H]5C[C@H](O)[C@@H](N6CCOCC6)C[C@]5(C)[C@H]4CC[C@]3(C)[C@H]2OC(C)=O)CCCC1,inactive

# Biological target: Cellular tumor antigen p53 (Homo sapiens) (UniProt P04637)
# Assay: TOX21_p53_BLA_p3_ratio: Tox21 HCT-116 p53 Agonism Beta-lactamase Assay, Ratio, Phase 3 (AID 2283596)
# Summary of the method: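 HCT116 p53-bla cells (4000/well) given compound in DMSO (217-fold dilution) after 5 h, incubated 16 h at 37C. CCF4-AM substrate 2 h at room temperature; 460/530 nm emission ratio, gain fitted against DMSO.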
Structure (SMILES),outcome,AC50
CCN(CC)CCC(=O)N1c2ccccc2Sc2ccc(C(F)(F)F)cc21,inactive,–
CC(C)(C)C(=O)NCCCC(=O)O,inactive,–
O=C1NC(=O)c2cc([N+](=O)[O-])ccc21,inactive,–
CN1CCN(C2=Nc3ccccc3Sc3ccc(Cl)cc32)CC1,inactive,–
CN1CCN(c2c(F)cc3c(=O)c(C(=O)O)cn4c3c2OCN4C)CC1,inactive,–
C[Se]CCC(N)C(=O)O (stereo not drawn),inactive,–
C1=CCC2CC=CC2C1 (stereo not drawn),inactive,–
CC(C)C(=O)O,inactive,–
Cc1ncsc1CCO,inactive,–
CCN(CC)CCNC(=O)COc1ccc(OC)cc1,inactive,–
COC(=O)C(C)O (stereo not drawn),inactive,–
CCN(C)C(=O)Oc1cccc([C@H](C)N(C)C)c1,inactive,–
C[N+]1(C)[C@@H]2CC(OC(=O)[C@H](CO)c3ccccc3)C[C@H]1[C@@H]1O[C@@H]12 (stereo partly drawn),inactive,–
N#CSc1ccc(N)c([N+](=O)[O-])c1,inactive,–
O=S1OCCO1,inactive,–
N[C@@H](CCC(=O)Nc1ccc([N+](=O)[O-])cc1)C(=O)O,inactive,–
CC(C)OC(=O)C(C(=O)OC(C)C)=C1SC=CS1,inactive,–
CCCCCC(C)N (stereo not drawn),inactive,–
CC(C(=O)O)c1ccc(C(=O)c2cccs2)cc1 (stereo not drawn),inactive,–
O=C(C(=O)c1ccco1)c1ccco1,inactive,–

Structure (SMILES),outcome,AC50
COc1ccc(C2(C#N)CCC(C(=O)O)CC2)cc1OC1CCCC1 (stereo not drawn),inactive,–
O=C(CN1CCNCC1)NC1CCCCC1,inactive,–
C[C@]12CC[C@@H]3c4ccc(O)cc4CC[C@H]3[C@@H]1CC[C@@H]2OP(=O)(O)O,inactive,–
Nc1nc2c(ncn2COC(CO)CO)c(=O)[nH]1,inactive,–
O=C[O][Al]([O]C=O)[O]C=O,inactive,–
Cc1c(N=C=O)cccc1N=C=O,inactive,–
CC(=O)Oc1cc(C(C)C)c(OCCN(C)C)cc1C,inactive,–
O=C1c2ccccc2C(=O)c2c1ccc(O)c2O,inactive,–
NC(=O)Nc1nc2ccccc2[nH]1,inactive,–
C=CCOC(=O)CCCCCCCC,inactive,–
Oc1ccc(C2CNCCc3c2cc(O)c(O)c3Cl)cc1 (stereo not drawn),inactive,–
C=N[C@@H](C(=O)N[C@@H]1C(=O)N2[C@@H]1SC(C)(C)[C@@H]2C(=O)O)c1ccccc1,inactive,–
Cc1cc(O)ccc1N,inactive,–
CCC(C)(C)CC,inactive,–
O=C1c2ccccc2C(=O)C1c1ccc(F)cc1,inactive,–
Nc1cccc([N+](=O)[O-])c1,inactive,–
C1CSCCS1,inactive,–
O=C1CCCc2c1cc1ccc3cccc4ccc2c1c34,–,62.5 µM (active)
C=CC[N+]1([C@H]2C[C@H]3[C@@H]4CC[C@H]5C[C@H](O)[C@@H](N6CCOCC6)C[C@]5(C)[C@H]4CC[C@]3(C)[C@H]2OC(C)=O)CCCC1,inactive,–
